Screening results as filed in PubChem BioAssay.
Rows were chosen to be rich in hits. Some 4.7% of all compounds tested hit in one or more screens of this group.
TRHR PAM – allosteric enhancers of human TRH receptor. TRHR cells, fluo-8 calcium fluorescence, EC20 TRH enhancement. P34981. actives 0.66% (n = 360,000). enhancement, % at 2 µM; in the data active = enhancement above about 30%; note: 0% is about no effect
Target sequence (P34981 whole entry, looked up): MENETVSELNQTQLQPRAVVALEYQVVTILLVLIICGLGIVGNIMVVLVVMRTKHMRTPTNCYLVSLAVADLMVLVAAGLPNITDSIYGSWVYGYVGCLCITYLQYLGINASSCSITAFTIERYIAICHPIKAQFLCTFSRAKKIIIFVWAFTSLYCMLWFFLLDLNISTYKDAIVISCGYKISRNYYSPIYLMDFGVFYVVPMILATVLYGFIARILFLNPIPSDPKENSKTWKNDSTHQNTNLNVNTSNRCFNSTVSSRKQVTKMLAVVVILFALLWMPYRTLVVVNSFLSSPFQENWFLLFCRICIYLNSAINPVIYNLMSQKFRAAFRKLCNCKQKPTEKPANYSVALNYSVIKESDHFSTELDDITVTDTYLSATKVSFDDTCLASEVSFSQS
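TRHR-expressing cells loaded with fluo-8 calcium dye were read kinetically (ex 480/em 530) during compound addition, then stimulated with an EC20 of TRH (10 nM final). Enhancement of the Gq-mediated intracellular calcium response was scored.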
D1 ag – human D1 receptor agonism. activation, % at 2 µM. actives 1% (n = 360,000). HEK293 T-REx D1 cells, calcium flux, agonist mode; note: 0% is about no effect
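Agonism was scored from calcium flux recorded over 180 s (1 read/s) after pintool compound addition, following a 10-cycle baseline. Cells were inducible force-coupled HEK293 TREx D1, plated overnight at 30 C and loaded with no-wash calcium dye.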
D1 PAM – enhances dopamine response at the human D1 receptor | P21728 | HEK293 TREx D1 cells, calcium flux, dopamine EC20 potentiation | potentiation, % at 10 µM | actives 0.036% (n = 360,000); in the data active = potentiation above about 30%; note: 0% is about no effect
TRHR ag – TRH receptor (human) agonism | AID 493084 | activation, % at 2 µM | actives 0.18% (n = 360,000) | TRHR cells, calcium flux fluo-8, FDSS agonist mode; note: 0% is about no effect
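Fluo-8-loaded TRHR cells; 10 s baseline, compound added, kinetic Ca2+ fluorescence read 1/s, agonist mode.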
D1 antagonist – antagonists of human D1 dopamine receptor; HEK293 TREx D1 cells, calcium flux, dopamine EC80; active compounds read low; activity change, negative = inhibition, % at 10 µM; actives 3.2% (n = 360,000); AID 504652; in the data active = activity change below about -30%; note: % is set by controls: 0 for no effect and ±100 for the full control effect
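After overnight tetracycline induction at 30 C, force-coupled D1 HEK293 cells took up a no-wash calcium dye at room temperature. Compounds were added and monitored 180 s, and the response to EC80 dopamine was then recorded.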
* = called active by the depositor; ! = not active in a repeat. Cut-off read from the data, not from the text of the source, unless noted: active = activation above about 30%; inactive = the rest.

What do the screens show for `N#Cc1nc(Nc2cccc(F)c2)nc(NC2CCCC2)n1`?
TRHR PAM: 0; D1 ag: 14; D1 PAM: -6; TRHR ag: 0; D1 antagonist: -34*

What do the screens show for `CCOc1ccc(S(=O)(=O)NCCC(=O)NCC(c2ccc(F)cc2)N2CCOCC2)cc1` (stereo not drawn)?
TRHR PAM: 2; D1 ag: 1; D1 PAM: -17; TRHR ag: 0; D1 antagonist: -78*

How did O=C1CC(c2ccsc2)c2ccc3ccccc3c2N1 (stereo not drawn) do in these assays?
TRHR PAM: 37*; D1 ag: 3; D1 PAM: 3; TRHR ag: 0; D1 antagonist: 3

How did O=S(=O)(c1cccc(NC(=S)N2CCN(c3ccc(F)cc3)CC2)c1)C(F)F do in these assays?
TRHR PAM: 5; D1 ag: 6; D1 PAM: -14; TRHR ag: 0; D1 antagonist: -35*

How did CCOC(=O)Cn1cc(/C=C(\C#N)C(=O)N2CCOCC2)c2ccccc21 do in these assays?
TRHR PAM: 0; D1 ag: 0; D1 PAM: 3; TRHR ag: 0; D1 antagonist: -12

How did CCN(Cc1ccccc1)C(=O)COC(=O)c1cc(S(=O)(=O)Nc2c(C)n(C)n(-c3ccccc3)c2=O)ccc1C do in these assays?
TRHR PAM: 9; D1 ag: 2; D1 PAM: -7; TRHR ag: -1; D1 antagonist: -2

Results for CC(C)c1ccc2oc(-c3cccc(NC(=O)c4ccc5c(c4)OCCO5)c3)nc2c1 ?
TRHR PAM: 4; D1 ag: 16; D1 PAM: 2; TRHR ag: 1; D1 antagonist: 0

Results for Cc1ccc(NCc2nnc(SCC(N)=O)o2)c(C)c1 ?
TRHR PAM: -5; D1 ag: 2; D1 PAM: -1; TRHR ag: 0; D1 antagonist: -9

How did COc1ccc(-c2nnc(NC(=O)CSc3ccc(Cl)cc3)s2)cc1OC do in these assays?
TRHR PAM: 25; D1 ag: 2; D1 PAM: 5; TRHR ag: 1; D1 antagonist: 0

What do the screens show for `Cc1cc(S(=O)(=O)C(CNC(=O)COc2ccc(Cl)cc2)c2cccs2)ccc1F` (stereo not drawn)?
TRHR PAM: 8; D1 ag: 17; D1 PAM: 1; TRHR ag: -1; D1 antagonist: -2

What do the screens show for `O=C(NC(Nc1nc2ccc([N+](=O)[O-])cc2s1)(C(F)(F)F)C(F)(F)F)c1cccnc1`?
TRHR PAM: -4; D1 ag: 36*; D1 PAM: -11; TRHR ag: 14; D1 antagonist: -35*

What do the screens show for `COc1ccc2sc(N(CCCN(C)C)C(=O)c3ccc(S(=O)(=O)N(C)Cc4ccccc4)cc3)nc2c1`?
TRHR PAM: 0; D1 ag: 3; D1 PAM: -1; TRHR ag: 1; D1 antagonist: 0

How did CC(C)(C)C(=O)NN=C1CCC(c2ccccc2)CC1 (stereo not drawn) do in these assays?
TRHR PAM: -5; D1 ag: 6; D1 PAM: -2; TRHR ag: 0; D1 antagonist: -33*

What do the screens show for `Cc1[nH]c2ccc(F)cc2c1CCNC(=O)c1cc2cc(Cl)ccc2oc1=O`?
TRHR PAM: 4; D1 ag: -1; D1 PAM: -1; TRHR ag: 0; D1 antagonist: -1

Results for CC(C)NC(=O)c1onc(CSc2ccccc2)c1C(=O)O ?
TRHR PAM: 31*; D1 ag: -1; D1 PAM: 1; TRHR ag: 1; D1 antagonist: 1

How did O=C(NCC1CCCCC1)c1cc(Br)ccc1Cl do in these assays?
TRHR PAM: -3; D1 ag: -1; D1 PAM: 1; TRHR ag: 1; D1 antagonist: -32*

How did CCC(C)NCCOCCOc1ccc(Cl)c(C)c1C (stereo not drawn) do in these assays?
TRHR PAM: 7; D1 ag: 34*; D1 PAM: -3; TRHR ag: 2; D1 antagonist: -4
